Active and inactive are the calls of the source.
Experiments:
[1] = optical density shifts of acrAB sulA E. coli – strain DRC41, OD650, 48 h, E. coli filamentation inducer project, primary screen (AID 1152); conditions: higher = more signal, called active from +8 up or from −8 down;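 further: E. coli MC1000 strain DRC41 lacking acrAB efflux pump and sulA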
[2] = probe aLefty1 binding on compound microarray – biochemical, small-molecule microarray, 635/667 nm fluorescence, primary screen (AID 1153); conditions: higher = more signal;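 further: score merges spot fluorescence with signal-to-noise ratio from the scanned slide images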
[3] = plasmodial surface anion channel blockers, osmotic lysis – cell-based, P. falciparum Indochina, OD700, 1 h, primary screen (AID 1154); conditions: P. falciparum Indochina infected RBC osmotic lysis, higher = more signal, called active from +8 up or from −8 down
[4] = plasmodial surface anion channel blockers, osmotic lysis – cell-based, P. falciparum Indochina, OD700, 2 h, primary screen (AID 1155);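 further: lysis reports solute entry through the parasite surface anion channel PSAC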; conditions: P. falciparum Indochina infected erythrocytes, higher = more signal, called active from +8 up or from −8 down
[5] = changes in parasitized red cell lysis, either direction – P. falciparum Indochina, OD700, 3 h, PSAC antagonist project, primary screen (AID 1156); conditions: P. falciparum-infected erythrocytes, osmotic lysis, higher = more signal, called active from +8 up or from −8 down
[6] = plasmodial surface anion channel blockers, osmotic lysis – cell-based, P. falciparum Indochina, OD700, 18 h, primary screen (AID 1157); conditions: P. falciparum Indochina infected erythrocytes, osmotic lysis OD700, 18 h; higher = more signal, called active from +8 up or from −8 down
[7] = S6 kinase pathway phospho-S6 level changes – cell-based, A549, cytoblot, luminescence, serum-stimulated, primary screen (AID 1158); conditions: 5 h, higher = more signal;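 further: serum-stimulated A549 lung adenocarcinoma cells; signal is phosphorylated S6 detected by cytoblot immunostaining with HRP secondary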
[8] = target: NADPH oxidase 2 (Homo sapiens) (UniProt P04839); assay: compounds shifting NOX2 Amplex Red fluorescence – cell-based, HEK293-NOX2, PMA-stimulated, NOX inhibitor project, primary screen (AID 1159); conditions: 45 min, higher = more signal, called active from +8 up or from −8 down; further: test concentration not given here
NADPH oxidase 2 (Homo sapiens), sequence (P04839 whole entry, looked up): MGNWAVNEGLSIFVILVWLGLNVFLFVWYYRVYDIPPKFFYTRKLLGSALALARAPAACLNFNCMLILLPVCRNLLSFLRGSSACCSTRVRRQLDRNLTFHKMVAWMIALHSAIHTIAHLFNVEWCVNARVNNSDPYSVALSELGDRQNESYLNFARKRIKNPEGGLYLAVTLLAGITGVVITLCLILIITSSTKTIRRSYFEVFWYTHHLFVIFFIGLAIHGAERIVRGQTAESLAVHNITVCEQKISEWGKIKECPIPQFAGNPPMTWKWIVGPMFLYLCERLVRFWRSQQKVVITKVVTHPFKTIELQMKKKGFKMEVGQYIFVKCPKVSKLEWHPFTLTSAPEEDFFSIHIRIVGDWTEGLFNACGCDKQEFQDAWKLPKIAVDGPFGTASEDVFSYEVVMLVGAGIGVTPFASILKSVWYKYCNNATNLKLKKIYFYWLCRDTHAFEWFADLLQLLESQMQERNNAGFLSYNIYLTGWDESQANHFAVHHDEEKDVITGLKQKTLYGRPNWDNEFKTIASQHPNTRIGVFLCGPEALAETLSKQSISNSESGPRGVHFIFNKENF

[9] = target: NADPH oxidase 4 (Homo sapiens) (UniProt Q9NPH5); assay: compounds shifting NOX4 Amplex Red fluorescence – cell-based, HEK293-NOX4, tetracycline-induced, NOX inhibitor project, primary screen (AID 1160); conditions: HEK293-NOX4, Amplex Red H2O2 fluorescence, 45 min; higher = more signal, called active from +8 up or from −8 down
NADPH oxidase 4 (Homo sapiens), sequence (Q9NPH5 whole entry, looked up): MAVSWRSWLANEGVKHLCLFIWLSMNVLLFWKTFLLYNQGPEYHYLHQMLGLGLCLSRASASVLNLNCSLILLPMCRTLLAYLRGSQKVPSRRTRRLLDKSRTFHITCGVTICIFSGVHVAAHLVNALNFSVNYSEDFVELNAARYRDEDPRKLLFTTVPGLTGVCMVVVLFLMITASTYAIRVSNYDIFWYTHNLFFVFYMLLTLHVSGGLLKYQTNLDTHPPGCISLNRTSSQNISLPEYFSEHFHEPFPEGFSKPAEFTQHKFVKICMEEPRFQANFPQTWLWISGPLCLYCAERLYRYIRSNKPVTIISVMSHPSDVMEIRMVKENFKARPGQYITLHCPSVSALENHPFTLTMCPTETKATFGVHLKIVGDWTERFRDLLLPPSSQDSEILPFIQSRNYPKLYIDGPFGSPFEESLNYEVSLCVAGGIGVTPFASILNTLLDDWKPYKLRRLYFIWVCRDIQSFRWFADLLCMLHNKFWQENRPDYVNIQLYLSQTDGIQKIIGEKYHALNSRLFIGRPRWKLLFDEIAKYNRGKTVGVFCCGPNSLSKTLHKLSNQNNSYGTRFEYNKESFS

[10] = target: NADPH oxidase 5 (Homo sapiens) (UniProt Q96PH1); assay: compounds shifting NOX5 Amplex Red fluorescence – cell-based, HEK293-NOX5, NOX inhibitor project, primary screen (AID 1161); conditions: HEK293-NOX5, ionomycin, 45 min, higher = more signal
NADPH oxidase 5 (Homo sapiens), sequence (Q96PH1 whole entry, looked up): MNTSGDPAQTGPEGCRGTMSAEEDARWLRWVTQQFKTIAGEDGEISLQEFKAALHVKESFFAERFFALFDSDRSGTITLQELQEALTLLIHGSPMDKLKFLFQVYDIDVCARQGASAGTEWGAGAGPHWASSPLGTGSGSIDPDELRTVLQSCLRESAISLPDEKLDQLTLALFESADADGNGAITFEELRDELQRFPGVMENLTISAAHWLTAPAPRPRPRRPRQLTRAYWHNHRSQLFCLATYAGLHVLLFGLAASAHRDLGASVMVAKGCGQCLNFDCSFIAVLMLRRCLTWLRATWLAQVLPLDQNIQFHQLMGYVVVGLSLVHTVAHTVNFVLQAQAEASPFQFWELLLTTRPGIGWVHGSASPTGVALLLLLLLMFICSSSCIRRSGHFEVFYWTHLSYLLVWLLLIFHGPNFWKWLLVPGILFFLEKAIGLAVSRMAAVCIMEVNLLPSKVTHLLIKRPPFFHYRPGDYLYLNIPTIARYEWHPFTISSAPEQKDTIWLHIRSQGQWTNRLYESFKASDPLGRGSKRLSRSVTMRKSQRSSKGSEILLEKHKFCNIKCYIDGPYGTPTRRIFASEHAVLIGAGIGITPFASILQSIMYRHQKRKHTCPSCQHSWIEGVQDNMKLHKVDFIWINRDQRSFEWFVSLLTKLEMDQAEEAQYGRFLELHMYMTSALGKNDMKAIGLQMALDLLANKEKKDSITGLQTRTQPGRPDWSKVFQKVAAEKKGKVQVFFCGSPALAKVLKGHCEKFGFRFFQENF

SMILES | z-score [1] | composite z-score [2] | z-score [3] | z-score [4] | z-score [5] | z-score [6] | z-score [7] | z-score [8] | z-score [9] | z-score [10]
CCCCCCCCCCC(O)C1C=CC2C(=O)NC(=O)C2N1Nc1ccccn1 (stereo not given) | -8.86 (active) | 0.0312 | 19.9 (active) | 6.41 (inactive) | -0.0795 (inactive) | 2.71 (inactive) | -1.18 | -2.33 (inactive) | -5.71 (inactive) | -0.309
CC(C)N1CC=CC23O[C@@H]4C=CCOC(=O)[C@@H]4[C@H]2C(=O)N(CCCCCCO)[C@@H]3C1=O (stereo not given in full) | 0.864 (inactive) | -0.184 | 0.855 (inactive) | 0.619 (inactive) | 0.343 (inactive) | 0.65 (inactive) | -0.0596 | 0.936 (inactive) | -0.482 (inactive) | 1.26
COc1ccccc1CN1C(=O)c2ccccc2[C@@]2(Cc3ccccc3N(C3CC3)C2=O)[C@@H]1c1ccc(CO)cc1 | -0.685 (inactive) | -0.235 | 0.162 (inactive) | -0.0183 (inactive) | -0.108 (inactive) | 0.23 (inactive) | -0.243 | -0.161 (inactive) | 0.394 (inactive) | 1.04
CC(C)C(CO)N1C(=O)[C@@H]2[C@H]3C(=O)OCC=C[C@H]3OC23C=CCN(CCN2CCOCC2)C(=O)[C@@H]13 (stereo not given in full) | -0.706 (inactive) | -0.263 | 0.897 (inactive) | -0.136 (inactive) | 0.675 (inactive) | 0.0875 (inactive) | -0.679 | 1.26 (inactive) | 0.258 (inactive) | 2.02
CN1C(=O)C2C=CC(C(O)c3ccc(F)cc3)N(N3CCCCC3)C2C1=O (stereo not given) | -1.37 (inactive) | 0.604 | 1.02 (inactive) | 1.14 (inactive) | 0.772 (inactive) | 1.2 (inactive) | -1.08 | 0.0457 (inactive) | -0.751 (inactive) | -1.35
C=C(COC)C(=O)CC[C@H](OC(=O)c1ccccc1-c1ccccc1C(=O)O)c1ccc(CO)o1 | -0.093 (inactive) | -0.0954 | 1.77 (inactive) | 0.404 (inactive) | 1.38 (inactive) | 0.161 (inactive) | -0.121 | -0.0961 (inactive) | -0.0962 (inactive) | -0.0437
CC(C)CNC(=O)[C@@]1(c2ccc([N+](=O)[O-])cc2)CC(=O)N(C(C)C)[C@@H]1c1ccc(CO)cc1 | 1.27 (inactive) | -0.0547 | 0.224 (inactive) | -0.227 (inactive) | -1.64 (inactive) | -0.533 (inactive) | 0.557 | -0.145 (inactive) | -0.423 (inactive) | -1.44
O=C1C2C=CC(C(O)c3ccccn3)N(Nc3ccccc3)C2C(=O)N1c1ccccc1 (stereo not given) | -0.803 (inactive) | 0.0437 | 1.67 (inactive) | 1.27 (inactive) | -0.167 (inactive) | 0.974 (inactive) | -0.721 | -1.21 (inactive) | -3.92 (inactive) | -2.84
C=C(/C(=C/C[C@@H](OC(=O)c1ccncc1)c1cccc(OCCO)c1)c1cc(C(=O)OC)ccc1OC)C(C)C | 0.987 (inactive) | 0.649 | 15 (active) | 3.01 (inactive) | 2.43 (inactive) | 1.04 (inactive) | 0.421 | 2.05 (inactive) | 1.09 (inactive) | -0.951
C=CCOC(=O)[C@@H]1[C@H]2C(=O)O[C@H](c3ccccc3)[C@H](c3ccccc3)N2[C@H](c2ccc(OCCOC(=O)[C@@H]3C[C@@H]4C(=O)N[C@@H](CCCCNC(C)=O)C(=O)N4[C@@H]3c3ccc(O)cc3)cc2)[C@@]12C(=O)Nc1ccc(I)cc12 | 0.158 (inactive) | 0.998 | 0.978 (inactive) | 1.08 (inactive) | 1.45 (inactive) | 0.718 (inactive) | -0.581 | 1.42 (inactive) | 1.35 (inactive) | 0.716
CCC[C@@H]1C[C@@]1(CCC)[C@@H](NC(=O)c1ccco1)c1ccc(Cl)cc1 | -1.37 (inactive) | -0.0035 | 1.85 (inactive) | 0.238 (inactive) | 0.425 (inactive) | 0.469 (inactive) | -0.0915 | -1.46 (inactive) | -3.83 (inactive) | -0.796
COCCCNC(=O)[C@@]1(Cc2ccccc2)COC(c2ccc(OCCCO)cc2)=N1 | 1.76 (inactive) | 1.1 | 22 (active) | 4.97 (inactive) | 1.12 (inactive) | 1.04 (inactive) | -0.194 | -1.25 (inactive) | 1.05 (inactive) | -0.909
CCN(CC)c1ccc(N2CC=CC34O[C@@H]5/C=C\CCCOC(=O)C5[C@H]3C(=O)N(CCCCCCO)[C@@H]4C2=O)cc1 (stereo not given in full) | 1.75 (inactive) | 0.135 | 1.78 (inactive) | -0.475 (inactive) | 0.625 (inactive) | -0.354 (inactive) | 1.66 | 0.274 (inactive) | 0.275 (inactive) | 1.36
OCc1ccc(-c2cc[n+](Cc3cccc(OC(F)(F)F)c3)cc2)cc1 | 0.0027 (inactive) | 0.423 | 0.51 (inactive) | 0.409 (inactive) | -0.445 (inactive) | -0.0616 (inactive) | -0.104 | -0.316 (inactive) | -0.0783 (inactive) | -3.79
COc1cc(C(O)C2C=CC3C(=O)NC(=O)C3N2Nc2ccc(Cl)cc2Cl)cc(OC)c1OC (stereo not given) | -1.52 (inactive) | 0.505 | 1.94 (inactive) | 1.49 (inactive) | 0.0681 (inactive) | 1.24 (inactive) | -0.778 | -0.885 (inactive) | -5.56 (inactive) | -3.11
COCC(=C=CC[C@@H](O)c1ccccc1OCCO)C[C@@H](O)c1ccccn1 | -0.197 (inactive) | 0.235 | 8.59 (active) | 0.801 (inactive) | 0.502 (inactive) | 0.577 (inactive) | -0.456 | -0.459 (inactive) | -1.04 (inactive) | -1.31
COC(=O)[C@H]1N=C(c2ccc(OCCCO)cc2)O[C@H]1c1ccccc1CN=[N+]=[N-] | 0.495 (inactive) | 0.938 | 24 (active) | 7.57 (inactive) | 1.35 (inactive) | 1.11 (inactive) | -0.221 | -0.102 (inactive) | 1.43 (inactive) | 0.352

From PubChem BioAssay
